Reference: the supplement of paper PMC8540655

Test system: Aedes aegypti larvae
Assay: larval motility relative to same well at 0 h (fraction); higher = more motile (less active compound), active = 0.4 or less
Settings: 10 µM; 2 h
Procedure: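 MMV Pandemic Response Box compounds were tested at 10 µM (1% v/v DMSO) on Aedes aegypti larvae (18-24 h after hatching, about 10 per well, 96-well plates). Motility was quantified with INVAPP (200-frame movies) at 0, 2 and 24 h. Each well's motility was divided by its own 0 h score, and the median of 3 independent screens is reported.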

Row | SMILES | larval motility
1 | COc1ccc(SCC(=O)N2c3ccccc3Sc3ccccc32)cc1 | 0.631 (inactive)
2 | O=C(O)C[C@H]1CC[C@H](c2ccc(-c3ccc(Nc4ccc(C(F)(F)F)nc4)cn3)cc2)CC1 | 0.644 (inactive)
3 | COc1nc2ccc(Br)cc2cc1[C@@H](c1ccccc1)[C@@](O)(CCN(C)C)c1cccc2ccccc12 | 0.838 (inactive)
4 | COc1ccccc1NC(=O)c1ccccc1Sc1ccc([N+](=O)[O-])cc1 | 0.911 (inactive)
5 | O=C1c2cccc3cccc(c23)C(=O)N1CC1CO1 (stereo not given) | 0.906 (inactive)
6 | CN(C/C=C/C#CC(C)(C)C)Cc1cccc2ccccc12 | 0.66 (inactive)
7 | C=CCN(C(=O)OCc1ccc([N+](=O)[O-])cc1)C1CCN(CC[C@](C)(CN(C)S(=O)(=O)c2ccccc2)c2ccccc2)CC1 | 0.847 (inactive)
8 | Cc1nc2ccc(Cl)cc2c(-c2ccccc2)c1CC(=O)O | 0.615 (inactive)
9 | CC(C)(C)OC(=O)NCc1ccc(C(=O)N[C@H]2CCOC2=O)cc1 | 0.701 (inactive)
10 | CNCC(=O)OCc1cccnc1N(C)C(=O)OC(C)[n+]1cnn(C[C@](O)(c2cc(F)ccc2F)[C@@H](C)c2nc(-c3ccc(C#N)cc3)cs2)c1 (stereo not given in full) | 1.02 (inactive)
11 | CCCCCCCCC(CP(=O)(O)C(C)N)C(=O)O (stereo not given) | 0.654 (inactive)
12 | Nc1nnnn1CCOc1c2[nH]c3ccc(Cl)cc3c2cc2c1[nH]c1ccc(Cl)cc12 | 0.958 (inactive)
13 | O=[N+]([O-])c1cn2c(n1)OC[C@@H](OCc1ccc(OC(F)(F)F)cc1)C2 | 1.12 (inactive)
14 | Nc1cc(N)c2nc(-c3ccccc3)c(Nc3ccc(F)cc3)nc2c1 | 0.877 (inactive)
15 | CCOC(=O)Nc1cc(NC(C)CC(C)CN(CC)CC)c2nc(-c3ccccc3)c(-c3ccccc3)nc2n1 (stereo not given) | 0.848 (inactive)
16 | Nc1nc(O)c2ncn(COCCO)c2n1 | 0.732 (inactive)
17 | COc1ccc(OCc2ccc(COc3c(Cl)cccc3Cl)cc2)c(Cl)c1 | 1.19 (inactive)
18 | CCCC1(C2CC2)c2cc(Cl)ccc2NC(=O)N1C (stereo not given) | 0.846 (inactive)
19 | O=[N+]([O-])/C(Br)=C/c1ccc(Br)o1 | 1.13 (inactive)
20 | O=C(Nc1cccc(C2=NCCN2)c1)c1ccc(-c2ccc(C(=O)Nc3cccc(C4=NCCN4)c3)cc2)cc1 | 0.648 (inactive)

Same assay, conditions: 10 µM; 24 h

Row | SMILES | larval motility
21 | COc1ccc(SCC(=O)N2c3ccccc3Sc3ccccc32)cc1 | 1.01 (inactive)
22 | O=C(O)C[C@H]1CC[C@H](c2ccc(-c3ccc(Nc4ccc(C(F)(F)F)nc4)cn3)cc2)CC1 | 0.489 (inactive)
23 | COc1nc2ccc(Br)cc2cc1[C@@H](c1ccccc1)[C@@](O)(CCN(C)C)c1cccc2ccccc12 | 0.679 (inactive)
24 | COc1ccccc1NC(=O)c1ccccc1Sc1ccc([N+](=O)[O-])cc1 | 0.861 (inactive)
25 | O=C1c2cccc3cccc(c23)C(=O)N1CC1CO1 (stereo not given) | 0.936 (inactive)
26 | CN(C/C=C/C#CC(C)(C)C)Cc1cccc2ccccc12 | 0.879 (inactive)
27 | C=CCN(C(=O)OCc1ccc([N+](=O)[O-])cc1)C1CCN(CC[C@](C)(CN(C)S(=O)(=O)c2ccccc2)c2ccccc2)CC1 | 0.852 (inactive)
28 | Cc1nc2ccc(Cl)cc2c(-c2ccccc2)c1CC(=O)O | 1.02 (inactive)
29 | CC(C)(C)OC(=O)NCc1ccc(C(=O)N[C@H]2CCOC2=O)cc1 | 0.769 (inactive)
30 | CNCC(=O)OCc1cccnc1N(C)C(=O)OC(C)[n+]1cnn(C[C@](O)(c2cc(F)ccc2F)[C@@H](C)c2nc(-c3ccc(C#N)cc3)cs2)c1 (stereo not given in full) | 0.736 (inactive)
31 | CCCCCCCCC(CP(=O)(O)C(C)N)C(=O)O (stereo not given) | 1.09 (inactive)
32 | Nc1nnnn1CCOc1c2[nH]c3ccc(Cl)cc3c2cc2c1[nH]c1ccc(Cl)cc12 | 1.16 (inactive)
33 | O=[N+]([O-])c1cn2c(n1)OC[C@@H](OCc1ccc(OC(F)(F)F)cc1)C2 | 1.3 (inactive)
34 | Nc1cc(N)c2nc(-c3ccccc3)c(Nc3ccc(F)cc3)nc2c1 | 0.892 (inactive)
35 | CCOC(=O)Nc1cc(NC(C)CC(C)CN(CC)CC)c2nc(-c3ccccc3)c(-c3ccccc3)nc2n1 (stereo not given) | 1.04 (inactive)
36 | Nc1nc(O)c2ncn(COCCO)c2n1 | 0.823 (inactive)
37 | COc1ccc(OCc2ccc(COc3c(Cl)cccc3Cl)cc2)c(Cl)c1 | 1.03 (inactive)
38 | CCCC1(C2CC2)c2cc(Cl)ccc2NC(=O)N1C (stereo not given) | 0.863 (inactive)
39 | O=[N+]([O-])/C(Br)=C/c1ccc(Br)o1 | 0.796 (inactive)
40 | O=C(Nc1cccc(C2=NCCN2)c1)c1ccc(-c2ccc(C(=O)Nc3cccc(C4=NCCN4)c3)cc2)cc1 | 0.961 (inactive)
